# In PubChem BioAssay (NCI):
# The panel holds about 83,000 compounds, 20% with a hit somewhere; the sample as a whole holds those more often.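 Assay: single dose, 48 h. Readout: percent growth (0 = no net growth; negative = cell death). Active: <10.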 A number with no mark means an inactive call. Calls of active or inactive are those of the source.
# System: MCF7 breast
# Experiment: NCI-60 one-dose screen, 48 h (100 = growth as untreated, 0 = no growth, -100 = all killed)
# Conditions: 10 µM unless noted
# Experimental: Growth inhibition of the MCF7 human tumor cell line is measured as a screen for anti-cancer activity. Cells are grown in 96 well plates and exposed to the test compound for 48 hours. Compounds are tested at a single concentration, which is 10^-5 M for most compounds. The reported endpoint is percent growth (GI% or GIPRCNT), where numbers from 0 - 100% represent growth inhibition, and numbers from -100% - 0 represent cell death. For example, a value of 40 represents 60% growth inhibition. A value of 0 means no net growth occurred over the course of the experiment. A value of -40 indicates 40% of cells at the beginning of the experiment died by the end of the experiment. A value of -100 means all cells are dead at the end of the experiment.
# NCI-60 Human Tumor Cell Lines Screen was performed using the standard one-dose NCI protocol, which is described in more detail at https://dtp.cancer.gov/discovery_development/nci-60/default.htm.
# Compounds with GIPRCNT values below 10 were considered active. Activity score was based on GIPRCNT using the following formula: […]
# Score is 0 for GIPRCNT values of 100 or above, 50 for GIPRCNT values of 0, and 100 for GIPRCNT values of -100.
row,Compound,growth
1,CCOC(=O)N[C@H]1CCc2c(Br)c(OC)c(OC)c(OC)c2-c2ccc(SC)c(=O)cc21,10.8%
2,COC(=O)[C@@]1(O)C[C@H]2O[C@]1(C)n1c3ccccc3c3c4c(c5c6ccccc6n2c5c31)C(=O)NC4,-40.7% (active)
3,COc1cc2c(cc1OCCCCCn1c(-c3ccco3)nc3ccccc31)N=C[C@@H]1CCCN1C2=O,13.4%
4,COc1cc(NCCCN=C(N)N)c2ncccc2c1,-51.3% (active)
5,Cc1ccc(S(=O)(=O)F)cc1C(=O)O,111%
6,CCOc1ccc(/C=C/[N+](=O)[O-])cc1,28.5%
7,COc1ccc(/C=C\c2cc(OC)c(OC)c(OC)c2)cc1NC(=O)/C=C/c1cc(OC)c(OC)c(OC)c1,25.2%
8,N#CC1(c2ccccc2)CCN(Cc2ccccc2)CC1,110%
9,CCCCN1CCCC[C@@H]1C(=O)N[C@H](C(=O)N(C)[C@H](C[C@@H](OC(C)=O)c1nc(C(=O)NC2CCC(C(=O)OC)CC2)cs1)C(C)C)C(C)C (stereo not given in full),24.6%
10,CC(C)[C@@H]1NC(=O)[C@]2(C)CSC(=N2)c2csc(n2)CNC(=O)C[C@@H](/C=C/CCS)OC1=O,13.9%
11,O=C(O)C(Cl)(Cl)C(F)(F)F,99.6%
12,CC(CO)NC1CCCCC1 (stereo not given),109%
13,O=C(c1cccc(O)c1O)c1cn(Cc2ccc(F)cc2)c2cccc(O)c12,26.9%
14,C[C@]12CC[C@H]3[C@@H](CC[C@]4(O)C[C@@H](O[C@@H]5O[C@H](CO)[C@@H](O[C@@H]6OC[C@@H](O)[C@H](O)[C@H]6O)[C@H](O)[C@H]5O)CC[C@]34C=O)[C@@]1(O)CC[C@@H]2C1=CC(=O)OC1,3.61% (active)
15,CCOP1(=O)CC(C)=C(Cl)C(P(=O)(OCC)OCC)C1 (stereo not given),99.7%
16,C[C@@H]1CCC2[C@@H](C)[C@H](OC(=O)CCC(=O)NCCNC(=O)Cc3cc(=O)oc4cc(N(C)C)ccc34)O[C@@H]3O[C@]4(C)CC[C@@H]1C23OO4 (stereo not given in full),35.9%
17,CC(=O)Oc1ccccc1C(=O)NCCC[Se]C#N,14.5%
18,CC[C@]12C=CCN3CC[C@@]4(c5ccc(OC)cc5N(C)[C@H]4[C@@](O)(C(=O)OC)[C@@H]1OC(=O)CCCC[P+](c1ccccc1)(c1ccccc1)c1ccccc1)[C@@H]32,4.69% (active)
19,C/C(=C\c1cc(C(F)(F)F)nn1CCNC(=O)OC(C)(C)C)[C@@H]1C[C@@H]2O[C@]2(C)CCC[C@H](C)[C@H](O)[C@@H](C)C(=O)C(C)(C)[C@@H](O)CC(=O)O1,31.2%
20,CC(=O)O[C@H](C[C@H](C(C)C)N(C)C(=O)[C@@H](NC(=O)[C@H]1CCCCN1C)C(C)C)c1cccc(C(=O)N[C@@H](Cc2ccccc2)C[C@H](C)C(=O)O)n1,15.9%

row,Compound,growth
1,CC1[C@H](C)OC(=O)CC(O)CC(O)CC(O)CCC(O)C(O)C[C@]2(O)CC(O)C(C(=O)O)C(CC(OC3O[C@H](C)[C@@H](O)[C@H](N)[C@@H]3O)/C=C/C=C/C=C/C=C/CC/C=C/C=C/[C@H](C)[C@H]1O)O2 (stereo not given in full),104%
2,CC[C@]12C=CCN3CC[C@]4(C(=C(C(=O)OC)C1)Nc1cc(OC)c(OC(C)=O)cc14)[C@@H]32,13.1%
3,C[C@]12C[C@@H](CO)[C@H](O)C[C@@H]1CC[C@@H]1[C@@H]2CC[C@]2(C)[C@@H](O)CC[C@@H]12,121%
4,COC(=O)CC12CC(NC(=O)c3csc([C@@H](C[C@H](C(C)C)N(C)C(=O)[C@@H](NC(=O)[C@H]4CCCCN4C)C(C)C)OC(C)=O)n3)(C1)C2,20.4%
5,Fc1cccc(NCOOC2(OOCNc3cccc(F)c3)CCCCC2)c1,88.8%
6,O=C1NC(=O)C(=Cc2cn(C(=O)c3ccccc3)c3ccccc23)C(=O)N1,89.4%
7,CCCCCSC1C2C(=O)C(Br)=CC13CCNc1c(O)c4c5c(c13)=[N+]2CCC=5C=N4 (stereo not given),-54.9% (active)
8,CC(=O)OCC1O[C@@H]([S-])C(OC(C)=O)[C@H](OC(C)=O)[C@@H]1OC(C)=O.[Au+].c1ccc(CN2[CH-]N(Cc3ccccc3)C(c3ccccc3)=C2c2ccccc2)cc1,-3.49% (active)
9,CCCCCCCCCCCCCCCCCC1OC[C@H](COC(=O)O[C@@H](C(=O)O[C@H]2C[C@@]3(O)[C@@H](OC(=O)c4ccccc4)[C@@H]4[C@]5(OC(C)=O)CO[C@@H]5C[C@H](O)[C@@]4(C)C(=O)[C@H](OC(C)=O)C(=C2C)C3(C)C)[C@@H](NC(=O)c2ccccc2)c2ccccc2)O1 (stereo not given in full),25.9%
10,Nc1ccc(Cl)cc1,98.2%
11,CCCCCCCCCCCCCC[P+](CCCCCC)(CCCCCC)CCCCCC,-51.8% (active)
12,O=C(CCCCCNC1=CC(=O)c2ccccc2C1=O)NCCC[Te]c1ccccc1,4.88% (active)
13,CN1CC(CNC(=O)OCc2ccccc2)CC2c3cccc4c3c(cn4C)CC21 (stereo not given),-55.3% (active)
14,COc1cc(/C=C\c2cc(OC)c(OC)c(OC)c2)cc(NS(=O)(=O)c2cccc(Cl)c2)c1OC,7.6% (active)
15,CC(=O)O[C@H]1C(=O)[C@@]2(C)[C@H]([C@H](OC(=O)c3ccccc3)[C@]3(O)C[C@H](OC(=O)[C@H](OC(=O)OC[C@@H]4COC(C)(C)O4)[C@@H](NC(=O)c4ccccc4)c4ccccc4)C(C)=C1C3(C)C)[C@]1(OC(C)=O)CO[C@@H]1C[C@@H]2O,11%
16,CC(=O)O[C@H]1C(=O)[C@@]2(C)[C@H]([C@H](OC(=O)c3ccccc3)[C@]3(O)C[C@H](OC(=O)[C@H](OC(=O)OC[C@H]4COC(C)(C)O4)[C@@H](NC(=O)c4ccccc4)c4ccccc4)C(C)=C1C3(C)C)[C@]1(OC(C)=O)CO[C@@H]1C[C@@H]2O,9.62% (active)
17,COc1ccc(C(=O)c2sc3nc4c(cc3c2N)N2CCC4CC2)cc1OC,84.5%
18,COC(=O)[C@H](Cc1ccccc1)NC(=O)c1csc([C@@H](C[C@H](C(C)C)N(C)C(=O)[C@@H](NC(=O)[C@H]2CCCCN2C)C2CC2)OC(C)=O)n1,19.5%
19,COC(=O)[C@@H](C[C@H](Cc1ccccc1)NC(=O)c1csc([C@@H](C[C@H](C(C)C)N(C)C(=O)[C@@H](NC(=O)[C@H]2CCCCN2C)C(C)C)OC(C)=O)n1)NC(=O)OCc1ccccc1,27.8% [9.5 µM]
20,COC(=O)[C@]12CCC(C)(C)C[C@H]1[C@H]1C(=O)C[C@@H]3[C@@]4(C)C[C@@]5(CC(C)(C)[C@@H]4CC[C@@]3(C)[C@]1(C)CC2)OO[C@@](C)(C(F)(F)F)O5,82.2%
